Measured values from PubChem BioAssay AID2551 (National Center for Advancing Translational Sciences (NCATS), 2010).
The whole screen tested about 310,000 compounds, of which about 17,000 (5.5%) were called active. About 11% were inconclusive and are not listed. This is one part of a sample in which actives are shown more often than they occur. The call rests on the fitted dose curve; in most records, active means well fitted inhibition curve with a large enough effect; inconclusive means small, poorly fitted or top-dose-only effect, or effect the other way; inactive means no such curve, though single readings can be large or run the other way.

Molecular target: Nuclear receptor ROR-gamma (Mus musculus) (UniProt P51450)
Assay: qHTS for inhibitors of ROR gamma transcriptional activity; further: nearly all actives have a fitted effect of over 60% in size
Settings: Drosophila S2 Gal4-RORgamma UAS-luciferase reporter, 20 h; series mostly up to 53.6 µM; activity change, negative = inhibition: at the top concentration
Method in brief: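 Stably transfected Drosophila Schneider cells are the test system, with ROR gamma fused to Gal4 and luciferase under UAS control; luminescence is read after 20 hr of 700 uM copper sulfate induction at ambient temperature.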
On the % scale 0 is the no-effect control and ±100 the full control effect; potency means the concentration at half of the fitted maximal effect.

Nuclear receptor ROR-gamma (Mus musculus), sequence (P51450 whole entry, looked up): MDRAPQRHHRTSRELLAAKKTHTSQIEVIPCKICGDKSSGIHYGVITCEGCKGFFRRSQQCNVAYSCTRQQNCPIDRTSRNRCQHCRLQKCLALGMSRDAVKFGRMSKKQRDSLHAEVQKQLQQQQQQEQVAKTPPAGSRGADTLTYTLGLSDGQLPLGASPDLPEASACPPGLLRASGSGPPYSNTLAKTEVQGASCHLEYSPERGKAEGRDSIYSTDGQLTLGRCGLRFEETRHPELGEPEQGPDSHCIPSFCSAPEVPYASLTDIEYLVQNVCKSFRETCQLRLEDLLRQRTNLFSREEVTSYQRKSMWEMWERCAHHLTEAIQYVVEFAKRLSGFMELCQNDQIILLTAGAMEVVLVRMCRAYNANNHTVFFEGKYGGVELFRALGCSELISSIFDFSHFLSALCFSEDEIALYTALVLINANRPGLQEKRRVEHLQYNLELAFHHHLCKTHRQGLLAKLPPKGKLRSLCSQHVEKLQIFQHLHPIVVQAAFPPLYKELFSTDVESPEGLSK

Potency, active:
CCCCn1c(=S)[nH]c2ccccc2c1=O 2.82 µM, S=C(c1ccc(-c2ccccc2)o1)N1CCCCC1 10 µM, Cc1cccc(NC(=S)Nc2ccc(Cl)c(Cl)c2)c1 15.8 µM, CSCc1nnc(NC(=O)c2ccc(S(=O)(=O)N3CCCCC3C)cc2)o1 (configuration not stated) 1 µM, Cc1scc(C(=O)NNC(=S)NCc2ccccc2)c1C 2 µM, Cc1cc(C)c2nc(NC(=O)c3ccc4c(c3)OCO4)sc2c1 0.251 µM, O=C(CN1CCCC1)Nc1sc2c(c1C(=O)Nc1ccccc1)CCCC2 5.01 µM, O=C1/C(=C\c2cccnc2)CN(Cc2ccccc2)C/C1=C\c1cccnc1 6.31 µM, CCCCN1C(=S)NC[C@@H]1C(C)CC (some centres not stated) 3.55 µM, COc1ccc(Cc2nnc(NC(=O)c3cc(OC)c(OC)c(OC)c3)s2)cc1OC 7.08 µM, COCCNC(=S)N/N=C/c1c(C)[nH]c2ccccc12 11.2 µM, Fc1ccccc1CNC(=S)Nc1ccc(Cl)cc1 7.08 µM

Activity change, negative = inhibition, inactive:
C=CCNc1nc(N)c([N+](=O)[O-])c(NC2CCCCC2)n1 17.4%, Cc1nn2c3ccccc3nc2n(C)c1=O -32%, Cc1ccc(S(=O)(=O)Nc2nc(C)cc(N/N=C/c3ccc(O)cc3)n2)cc1 -15%, CCCCCN(C(=O)CCC(=O)OCC(=O)NCc1ccc(OC)cc1)c1c(N)n(CCCC)c(=O)[nH]c1=O 12.4%, O=C(Nc1ccn(Cc2ccccc2)n1)c1cccc(F)c1 -19.5%, CC1CCN(S(=O)(=O)c2ccc3c(ccn3CC(=O)O)c2)CC1 -0.22%, CNC(=O)C1CCN(S(=O)(=O)c2c(C)noc2/C=C/c2cccc(C)c2)CC1 -5.56%, CCOC(=O)c1ccc(NC2Nc3cc(C)nn3S2)cc1 (configuration not stated) 21.8%, CN(CCNC(=O)c1cc2c(-c3ccccc3F)nn(C)c2s1)C1CCCCC1 -20.2%, CC(=O)c1ccc(N2CCN(CC(=O)Nc3ccccc3N3CCOCC3)CC2)cc1 32.1%, CCN(CC(=O)N1CCCC1)S(=O)(=O)c1ccc(F)cc1 -29.5%, CCOC(=O)N1CCN(C(=O)COc2ccc(Cl)cc2C)CC1 -1.24%, CC1CCCCN1C(=S)NCc1ccccc1 (configuration not stated) -121%, Cc1ccc(CC2S/C(=C(/C#N)C(=O)N3CCOCC3)N(c3ccccc3)C2=O)cc1 (configuration not stated) 8.39%, CCC(C)[C@H](NC(=O)N1c2ccccc2NC(=O)[C@@H]1C(C)C)C(=O)N[C@@H](Cc1ccccc1)C(=O)O (some centres not stated) -3.74%, COc1ccccc1N1CC(C(=O)Nc2nnc(SCC(=O)NCC3CCCO3)s2)CC1=O (configuration not stated) 2.4%, Cn1cc(S(=O)(=O)Nc2ccc(Cl)cc2Cl)c(=O)n(C)c1=O -23.8%, O=C(NC12CC3CC(CC(C3)C1)C2)N1CCCC(CO)C1 (configuration not stated) -6.71%, O=c1c(-c2ccccc2Cl)c[nH]n1-c1ccccc1 34.3%, COC(=O)C1CCCCN1C(=O)c1ccc(OC2CCN(C(C)=O)CC2)c(OC)c1 (configuration not stated) 0%, CC(=O)c1ccc(OCC(O)CN2CCN(S(=O)(=O)c3cccc(Br)c3)CC2)cc1 (configuration not stated) 1.55%, COc1ccc(C(=O)Cc2cnn(-c3ccccc3)c2)c(O)c1 27.6%, CC(=O)NCC(=O)N1CCCC(C(=O)c2ccc3c4c(cccc24)CC3)C1 (configuration not stated) 29.4%, O=C(NC(Cc1ccc(O)cc1)C(=O)O)/C(=C/c1ccccc1)NC(=O)c1ccccc1 (configuration not stated) -2.76%, OC1CSc2nc3ccccc3n2C1 (configuration not stated) 2.37%, Cc1nn2c(=O)cc(COC(=O)c3ccc(NC(=O)C(C)(C)C)cc3)nc2s1 10.3%, CCOc1ccc(NC(=S)N2CCC(NC(=O)c3ccccc3)CC2)cc1 0.515%, CS(=O)(=O)N(CC(=O)N1CCOCC1)c1cccc(Cl)c1Cl -9.65%, CCCc1[nH]nc2c1C(c1c(C)nn(-c3ccccc3)c1Cl)C(C#N)=C(N)O2 (configuration not stated) 33.4%, C/C(=N\Nc1nc(N2CCOCC2)nc(N2CCOCC2)n1)c1ccc([N+](=O)[O-])cc1 -4.91%, CN1CCN(C(=O)C(=O)c2cn(CC(=O)N3CCCC3)c3ccccc23)CC1 0.0969%, CCc1ccc(NC(=O)C(=O)NNC(=O)c2cccs2)cc1 -38.2%, COc1cc(C(=O)NC2CCN(Cc3ccccc3)CC2)cc(Cl)c1OC(C)C -13.7%, O=C(/C=C/NNC(=O)c1cccc(Br)c1)c1ccccc1 -41.4%, O=C(O)/C=C/c1ccc2c(c1)OCCO2 -3.92%, O=C(COc1ccccc1)NCCc1nc2ccccc2[nH]1 1.23%, Cc1ccc(S(=O)(=O)N(C)C)cc1NC(=O)COC(=O)C1COc2ccccc2O1 (configuration not stated) 1.8%, CC(C)Cn1c(=O)c2ccccc2n2c(CCC(=O)NCc3ccccn3)nnc12 -7.08%, COc1cccc(C(=O)OCc2cc(=O)oc3c(C)c(C)ccc23)c1OC 2.33%, COc1ccccc1OCC(=O)Nc1c2c(nn1-c1ccc(F)cc1)CS(=O)(=O)C2 21.6%
